Results published in PubChem BioAssay (NCATS).
“And” between values parts separate entries of the source, which are not always exact repeats. Equal entries are not always repeated. Records with an inconclusive call do not appear. Entries that show only a call come without a potency. The source made the active and inactive calls. Calls come from the whole dose curve.

Tests used:
[1] = Cytotoxicity counterscreen for inhibitors of SARS-CoV-2 cell entry (AID 1645845); conditions: outcome: dose series up to 57.1 µM unless noted; note: nearly all actives have a fitted effect of over 50% in size
Summary of the method: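 Expi293F/hACE2 cells seeded overnight; cpd pin-transferred in DMSO, 1 h preincubation, + media, 48 h 37 C 5% CO2; ATPLite 1step luminescence; normalized to cells and no cells.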

[2] = Primary qHTS to identify inhibitors of SARS-CoV-2 cell entry (AID 1645846); conditions: SARS-CoV-2 pseudovirus cell entry assay, luminescence; activity change, negative = inhibition: at 57.1 µM (top of the series) unless noted; note: nearly all actives have a fitted effect of over 45% in size
Summary of the method: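 Using luciferase-reporting pseudoviruses carrying Wuhan-Hu-1 spike, the screen tracks entry into stably ACE2-expressing cells over 48 hr. Activity is expressed relative to spike particles versus particles lacking any fusion protein.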
Potency is the fitted concentration of half-maximal effect.

Compound | Potency [1] | activity change, negative = inhibition [2] | Potency [2] | activity change, negative = cytotoxicity [1]
CC(C)=CCC[C@](C)(O[C@@H]1O[C@H](CO[C@@H]2O[C@H](CO)[C@@H](O)[C@H](O)[C@H]2O)[C@@H](O)[C@H](O)[C@H]1O)[C@H]1CC[C@]2(C)[C@@H]1[C@H](O)C[C@@H]1[C@@]3(C)CC[C@H](O[C@@H]4O[C@H](CO)[C@@H](O)[C@H](O)[C@H]4O[C@@H]4O[C@H](CO)[C@@H](O)[C@H](O)[C@H]4O)C(C)(C)[C@@H]3CC[C@]12C | inactive | -3.97% [at 27.1 µM] |  | 
Cc1c(NC(=O)c2cc3c(s2)CCCC3)cccc1-c1cn(C)c(=O)c(Nc2ccc(C3C(=O)N(C)CCN3C)cc2)n1 (stereo not given) | inactive |  | inactive | 
COc1cc2c(cc1OC)CN(CCc1ccc(-n3nnc(-c4cc(OC)c(OC)cc4NC(=O)c4cc(=O)c5ccccc5o4)n3)cc1)CC2 |  | 3.34% [at 0.702 µM] |  | 2.79% [at 0.702 µM] (inactive)
Cc1c(Cl)cccc1S(=O)(=O)Nc1nc(CCN2CCOCC2=O)cs1 | inactive | -11.4% |  | 
CN1C(N)=N[C@](C)(c2cc(NC(=O)c3ccc(F)cn3)ccc2F)CS1(=O)=O | inactive | -0.893% |  | 
CC1=C2[N-][C@H]([C@H](CC(N)=O)[C@@]2(C)CCC(=O)NC[C@@H](C)OP(=O)([O-])O[C@H]2[C@@H](O)[C@@H](n3cnc4cc(C)c(C)cc43)O[C@@H]2CO)[C@]2(C)N=C(C(C)=C3N=C(C=C4N=C1[C@@H](CCC(N)=O)C4(C)C)[C@@H](CCC(N)=O)[C@]3(C)CC(N)=O)[C@@H](CCC(N)=O)[C@]2(C)CC(N)=O.O.[Co+2] | inactive | -20.3% |  | 
CNC(=O)Cn1cc(-c2ccc3c(c2)C(F)CC32NC(=O)N(CC(=O)N(Cc3ccc(F)cc3)[C@@H](C)C(F)(F)F)C2=O)cn1 (stereo not given in full) | inactive | -19.9% and -7.29% |  | 
COc1cc([C@@H](CC(=O)O)c2ccc(C)c(CN3C[C@@H](C)Oc4ccccc4S3(=O)=O)c2)cc2nnn(C)c12 | inactive | 2.13% |  | 
CN(CCO)C1CCN(c2ccc(Nc3ncc4c5ccnc(F)c5n(C5CCCC5)c4n3)nc2)CC1 | inactive | -15.6% [at 27.1 µM] |  | 
C=CCN(/C=C1\C(=O)O[C@@H](COC)[C@]2(C)C1=C(O)C(=O)C1=C2[C@@H](OC(C)=O)C[C@]2(C)C(=O)CC[C@H]12)CC=C | inactive |  | inactive | 
COc1cc2ncnc(Nc3cccc(Cl)c3F)c2cc1OC(=O)N1CCN(C)C[C@H]1C | inactive | -27.8% |  | 
CC(=O)O/N=C1/C(c2c(O)[nH]c3cc(Br)ccc23)=Nc2ccccc21 | inactive |  | inactive | 
COc1cccc2c1c(O)c(C(=O)N(C)c1ccc(C(F)(F)F)cc1)c(=O)n2C | inactive | -9.47% |  | 
O=C1OC2(CCC(C(=O)Nc3ccn(-c4ccccc4F)n3)CC2)c2cnccc21 (stereo not given) | inactive |  | inactive | 
CN[C@@H](C)C(=O)N[C@H](C(=O)N1CCC[C@H]1C(=O)Nc1sc(-c2ncco2)nc1-c1ccccc1)C1CCCCC1 | inactive |  | inactive | 
CCO[C@@H]1OC(=O)C[C@@H]1NC(=O)[C@@H]1CCCN2C(=O)CC[C@H](NC(=O)c3nccc4ccccc34)C(=O)N12 | inactive | -4.46% |  | 
CNc1nc(Nc2cnn([C@H]3CCN(C4COC4)C[C@@H]3F)c2Cl)ncc1C(F)(F)F | inactive |  | inactive | 
COc1ccc(Oc2cc(NCCC(F)(F)F)c3ncc(-c4ccc(C(=O)NC5CC5)c(C)c4)n3n2)c(F)c1F | inactive | -12.1% |  | 
CC(C)N(CCCNC(=O)Nc1ccc(C(C)(C)C)cc1)C[C@H]1O[C@@H](n2cc(Br)c3c(N)ncnc32)[C@H](O)[C@@H]1O | 31.6 µM (active) |  | 35.5 µM (active) | 
O=C(c1c(F)ccc(NS(=O)(=O)N2CC[C@@H](F)C2)c1F)c1c[nH]c2ncc(-c3cnc(C4CC4)nc3)cc12 | inactive | -17.3% |  | 
CC(C)(CO)n1cc(C(=O)c2cncc(NC(=O)Cc3ccc(Cl)cn3)c2)c2cnc(N)nc21 | inactive |  | inactive | 
CC1(N)CCN(c2cnc(-c3cccc(Cl)c3Cl)c(N)n2)CC1 | inactive | -2.57% [at 27.1 µM] |  | 
COC1CCC(N2C(=O)CNc3ncc(-c4ccc(C(C)(C)O)nc4)nc32)CC1 (stereo not given) | 7.94 µM (active) |  | 15.8 µM (active) | 
N#CCC1(n2cc(-c3ncnc4[nH]ccc34)cn2)CN(C2CCN(C(=O)c3ccnc(C(F)(F)F)c3F)CC2)C1 | inactive |  | inactive | 
CC1Oc2cc(cnc2N)-c2c(nn(C)c2C#N)CN(C)C(=O)c2ccc(F)cc21 (stereo not given) | inactive | -19.3% |  | 
CC1=C(c2ccc(O)cc2)[C@H](c2ccc(OCCN3CCCCC3)cc2)Oc2cc(O)ccc21 | inactive | -47.4% |  | 
CC(=O)[C@]1(N)Cc2c(O)c3c(c(O)c2[C@@H](O[C@H]2C[C@H](O)[C@H](O)CO2)C1)C(=O)c1ccccc1C3=O | inactive |  | inactive | 
N#Cc1ccnc(N2C(=O)CC[C@H]2C(=O)N(c2cncc(F)c2)C(C(=O)NC2CC(F)(F)C2)c2ccccc2Cl)c1 (stereo not given in full) | inactive | -25.5% |  | 
Cc1c(F)cc(C(=O)NC2CC2)cc1-c1c(F)cn2c(C(C)(C)C)nnc2c1F | inactive | 3.6% |  | 
CCCCNc1ncc2c(-c3ccc(F)cc3)nn(CC3CCC(N)CC3)c2n1 (stereo not given) | inactive |  | 10 µM (active) | 
